Experimental data published in PubChem BioAssay (NCATS).
Inconclusive results are not listed. Calls of active or inactive are those of the source. Calls come from the whole dose curve; as a rule, active = well fitted cell-killing curve with a large enough effect; inconclusive = small, poorly fitted or top-dose-only effect; inactive = flat fitted curve, though single readings scatter.

Test: Quantitative highthroughput screen to assess conditional lethalithy of P12 Ichikawa cells grown in RPMI1640 with untreated serum (RPMI+s) (AID 1963881); note: nearly all actives have a fitted effect of over 35% in size
Details: ATP luminescence, 48 h; Potency: viability; series mostly up to 45.8 µM; viability: at the top concentration
Source text: Assay Provider: Jason Cantor Ph.D.
Department of Biochemistry
University of Wisconsin-Madison, Madison, WI, USA
Chemical screening studies have identified drug sensitivities across hundreds of cancer cell lines but most putative therapeutics fail to translate. Discovery and development of drug candidates in models that more accurately reflect nutrient levels in human blood is a major challenge. Here we performed high-throughput screens in conventional versus Human Plasma-Like Medium (HPLM) to identify compounds that were "missed" when screening using the artificial culture condition. Sets of conditional anticancer compounds spanned phases of clinical development and included non-oncology drugs were assessed. […] We also traced conditional phenotypes for several chemotherapeutics to availability of HPLM-specific metabolites and confirmed others for compounds whose reported targets are encoded by nonessential genes. Our findings establish generalizable strategies for exploiting conditional lethality in HPLM to reveal therapeutic candidates and mechanisms of action in cancer cells.
Described herein are the results of each viability screens against three cell lines: NOMO1 (an acute myeloid leukemia cell line); P12-Ichikawa (a T-cell acute lymphoblastic leukemia); and SEM (a B-cell ALL). Each assay was screened using 3 different cell culture media: homemade human plasma-Like medium with 10% dialyzed fetal bovine serum (HPLM+ds); RPMI1640 with 10% untreated FBS and 5mM glucose (RPMI+s); and RPMI1640 with 10% dialyzed fetal bovine serum and 5 mM glucose (RPMI+ds).
PROTOCOL TABLE (as described by Inglese J, Shamu CE and Guy RK. 2007)
SEQUENCE No. (e.g., 1, 2, 3, etc.); […] (e.g., Cells, Incubation, Reagent, etc.); VALUE and DESCRIPTION.
1; Cells; 5 uL; white, solid bottom 1536-well Greiner assay plate.
2; Compounds; 23 nL; Kalypsis pin tool (Wako USA) equipped with a 1536-well pin head to transfer to the assay plates.
3; Incubation; 48 hours; 37C incubation.
4; Reagent; 3 uL; CellTiter Glo (Promega).
5; Incubation; 5 min, room temperature
6; Detection; Luminescence, Viewlux PerkinElmer.
NOTES (numbers refer to Sequence numbers above)
1. Briefly, 5 ul of cell reagent was dispensed using a Multidrop Combi Dispenser. The NOMO1 and SEM cells were plated at 500 cells/well and the P12-Ichikawa line at 1000 cells/well.
2. After seeding the cells, 23 nL of MIPE 4.1 library compounds (in DMSO) were added to each plate using a Kalypsys 1536 Pintool dispenser. Bortezomib at final concentration of […] and DMSO were added to each plate as positive and negative controls respectively. For each screen, MIPE 4.1 compounds were added over an eleven-point concentration range […] in 3-fold dilutions.
3. Each plate was covered with a stainless steel gasketed lid to prevent evaporation and incubated for 48 hour at 37C, 95% relative humidity, and 5% CO2.
4-5. Three microliter CellTilter-GloTM luminescent substrate mix (Promega) reagent was added to the assay plate and incubated at room temperature for 5 min.
6. The luminescence signal was measured using a ViewLux (PerkinElmer) multiplate reader with a 2 second exposure time per plate. Data for each compound were normalized as percent viability such that measurements for DMSO and the empty well controls in each plate were defined as 100% and 0%, respectively.
Potency is the fitted concentration of half-maximal effect.

| Compound | viability | Potency |
| --- | --- | --- |
| C#CC1(O)CCC2C3CCC4=CC(=O)CCC4(C)C3CCC21C (stereo not given) | 107% (inactive) |  |
| C[C@]12CCC(=O)C=C1CC[C@@H]1[C@H]3CC[C@](C)(O)[C@@]3(C)CC[C@@H]12 | 87.9% [at 92.2 µM] (inactive) |  |
| CN(C)CCN(C)CCc1ccc(Cl)c(Cl)c1 | 101% (inactive) |  |
| C[C@]12CCC(=O)C(O)=C1CC[C@@H]1[C@H]3CCC(=O)[C@@]3(C)CC[C@@H]12 | 99.2% (inactive) |  |
| CCN1C[C@]2(OC(=O)c3ccccc3NC(C)=O)CC[C@H](OC)[C@@]34[C@H]5CC6[C@@H](OC)C[C@](O)(C(C[C@@H]23)[C@@H]14)[C@@]5(O)[C@@H]6OC | 103% (inactive) |  |
| CC(=Cc1csc(C)n1)[C@@H]1C[C@H]2O[C@@H]2CCC[C@H](C)[C@@H](O)[C@@H](C)C(=O)C(C)(C)[C@@H](O)CC(=O)O1 | 18.3% (inactive) |  |
| Cc1ccccc1-n1c(Cn2ncc3c(N)ncnc32)nc2cccc(C)c2c1=O |  | 2640 nM (active) |
| C=C(C)[C@H]1Cc2c(ccc3c2O[C@@H]2COc4cc(OC)c(OC)cc4[C@@H]2C3=O)O1 |  | 2090 nM (active) |
| CN1CCN(c2ccc([N+](=O)[O-])c3no[n+]([O-])c23)CC1 | 102% (inactive) |  |
| C[C@@H]1[C@H](O)[C@@H](C)C=CC=CCCC=CC=CC=CC=C[C@H](O[C@H]2O[C@@H](C)[C@H](O)[C@@H](N)[C@@H]2O)CC2O[C@](O)(C[C@@H](O)[C@H](O)CC[C@@H](O)C[C@@H](O)C[C@@H](O)CC(=O)O[C@H]1C)C[C@H](O)[C@H]2C(=O)O | 96.1% (inactive) |  |
| CNCC(O)c1ccc(O)cc1 (stereo not given) | 88.9% (inactive) |  |
| CCCC(C)(COC(N)=O)COC(=O)NC(C)C (stereo not given) | 99.5% (inactive) |  |
| CC(=O)OCC1=C(C(=O)O)N2C(=O)[C@@H](N)[C@@H]2SC1 |  | 1480 nM (active) |
| CC(C)[C@H]1C(=O)N[C@H](CO)Cc2c[nH]c3cccc(c23)N1C |  | 372 nM (active) |
| C#CCN(C)[C@H](C)Cc1ccccc1 | 104% (inactive) |  |
| C[C@@H]1C[C@@H]([C@H](O)CC2CC(=O)NC(=O)C2)C(=O)[C@@H](C)C1 |  | 264 nM (active) |
| O=C(O)c1nn(Cc2ccc(Cl)cc2Cl)c2ccccc12 | 100% (inactive) |  |
| O=C(O)C(=O)c1cn(Cc2ccccc2)c2ccc(-c3ccc(OC(F)(F)F)cc3)cc12 | 92.7% (inactive) |  |
| COc1ccc2c(c[n+](C)c3c4cc5c(cc4ccc23)OCO5)c1OC |  | 11800 nM (active) |
| CC(C)(O)C=CC(=O)[C@](C)(O)[C@H]1[C@H](O)C[C@]2(C)[C@@H]3CC=C4[C@@H](C=C(O)C(=O)C4(C)C)[C@]3(C)C(=O)C[C@@]12C |  | 148 nM (active) |

| Compound | viability | Potency |
| --- | --- | --- |
| Cc1[nH]nc2ccc(-c3cncc(OC[C@@H](N)Cc4c[nH]c5ccccc45)c3)cc12 |  | 1480 nM (active) |
| NCC1(CC(=O)O)CCCCC1 | 117% (inactive) |  |
| CC(C)(C)[C@]1(O)C[C@@H]2OC(=O)C[C@@]23C(=O)O[C@@H]2OC(=O)[C@H](O)C213 (stereo not given in full) | 102% (inactive) |  |
| CC1=C(O)C(=O)C=C2C1=CC=C1[C@@]2(C)CC[C@@]2(C)[C@@H]3C[C@](C)(C(=O)O)CC[C@]3(C)CC[C@]12C |  | 2960 nM (active) |
| Clc1ccccc1C(c1ccccc1)(c1ccccc1)n1cccn1 | 102% (inactive) |  |
| COc1cc(OC)c(OC)cc1C=O | 111% (inactive) |  |
| Cc1cc(SCc2sc(-c3ccc(C(F)(F)F)c(F)c3)nc2C)ccc1OCC(=O)O | 97.6% (inactive) |  |
| COc1ccc(C(=O)c2c(C)n(CCN3CCOCC3)c3cc(I)ccc23)cc1 |  | 4180 nM (active) |
| CC(=O)Nc1ccc(OC[C@](C)(O)C(=O)Nc2ccc([N+](=O)[O-])c(C(F)(F)F)c2)cc1 | 98.3% (inactive) |  |
| COc1ccc(C(CN(C)C)C2(O)CCCCC2)cc1 (stereo not given) | 109% (inactive) |  |
| COC1(CS(=O)c2ccccc2)CCN(CCc2c[nH]c3ccc(F)cc23)CC1 (stereo not given) | 97.8% (inactive) |  |
| CC(C)[C@]12O[C@@H]1[C@@H]1O[C@]13[C@]1(O[C@H]1C[C@@H]1C4=C(CC[C@@]13C)C(=O)OC4)[C@H]2O |  | 1.5 nM (active) |
| CCCC[N+]1(C)[C@H]2CC(OC(=O)[C@H](CO)c3ccccc3)C[C@H]1[C@H]1O[C@H]12 (stereo not given in full) | 101% (inactive) |  |
| COc1cccc2c1[C@]13CCN(CC4CC4)[C@H](C2)[C@]1(OC)CCC(=O)C3 | 98.3% (inactive) |  |
| O=C(O)CNC(=O)c1c(O)c2ccccc2n(Cc2ccccc2)c1=O | 100% (inactive) |  |
| CCOC(=O)c1cncn1[C@H](C)c1ccccc1 | 107% (inactive) |  |
| O=c1[nH]c2ccc(Cl)cc2c(N[C@@H]2CN3CCC2CC3)c1-c1nc2ccccc2[nH]1 |  | 166 nM (active) |
| COc1ccc(CC2NCCc3cc(OC)c(OC)cc32)cc1OC (stereo not given) | 94.9% (inactive) |  |
| CN(C)[C@@H]1C(=O)C(C(N)=O)=C(O)[C@@]2(O)C(=O)C3=C(O)c4c(O)cccc4[C@@](C)(O)[C@H]3C[C@@H]12 | 100% (inactive) |  |
| COc1cc2cc(c1Cl)N(C)C(=O)C[C@H](OC(=O)C(C)C)[C@]1(C)O[C@H]1[C@H](C)[C@@H]1C[C@@](O)(NC(=O)O1)[C@H](OC)C=CC=C(C)C2 | 1.52% (inactive) |  |
